Source: PubChem BioAssay
S2 tox – reduces viability in counter-screen for ATXN expression inhibitors | S2 cells (HEK-293 line with an ATXN2-luciferase reporter) viability, CellTiter-Fluor protease fluorescence, 24 h | 400,000 compounds, 0.49% hits | Potency, µM (doses to about 56.7 µM), actives largely listed as cytotoxic | AID 651635; note: potency is the fitted concentration of half-maximal effect; nearly all actives have a fitted effect of over 40% in size
ATXN2 expr inh – reduces ATXN2 reporter expression in HEK-293 cells. Potency, µM (series often up to 57 µM), inactives show at the highest dose activity change, negative = inhibition, most hits filed as inhibitors. 360,000 compounds, 0.72% hits. AID 1745845. HEK-293 ATXN2-luciferase reporter, luminescence, 24 h; note: potency is the fitted concentration of half-maximal effect; % is set by controls: 0 for no effect and ±100 for the full control effect; nearly all actives have a fitted effect of over 55% in size
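qHTS (up to 57 uM final) was run with 24 h compound exposure of reporter cells at 37 °C. Each well was multiplexed: SteadyGlo luminescence measured ATXN2-luciferase expression after a fluorogenic Gly-Phe-AFC viability readout (25 uM final).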
TGFb SMAD3 inh – inhibitors of TGF-b signaling; HepG2 CAGA-GFP TGF-b/SMAD3 reporter, GFP fluorescence, 18 h; TGF-beta stimulated, 500 pg/mL final; Potency, µM (series often up to 46.1 µM), inactives show top-dose activity, negative = inhibition, usual class: inhibitors; 410,000 compounds, 1.2% hits; AID 588855; note: potency is the fitted concentration of half-maximal effect; % is set by controls: 0 for no effect and ±100 for the full control effect; nearly all actives have a fitted effect of over 65% in size
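Inhibition of TGF-beta-driven CAGA-GFP reporter expression in HEPG2 cells is measured by cellular GFP fluorescence after 18 h stimulation with 500 pg/mL recombinant TGF-beta in 1% FBS medium at 37 degrees C.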
HepG2 viability – counter-screen for TGF-b inhibitors: cytotoxicity in HepG2 cells. HepG2 CAGA-GFP viability, ATP luminescence, 18 h. Potency, µM (titrated, usually from 46.1 µM), inactives show at the highest dose activity change, negative = cytotoxicity, actives largely listed as cytotoxic. 410,000 compounds, 0.76% hits. AID 588856; note: potency is the fitted concentration of half-maximal effect
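HepG2 CAGA-GFP cells (1000/well, DMEM with 1% FBS) received compound, then TGF-beta at 500 pg/mL final, and were incubated 18 hours at 37 degrees C. Viability was read by CellTiter-Glo luminescence. Media-only wells were set as complete cell-killing and DMSO as no toxicity.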
Six1-Eya2 blk – inhibitors of human Six1/Eya2 interaction. Q15475+O00167. AlphaScreen GST-Six1/His-Eya2 binding, biochemical; hits give low values. activity change, % (no concentration beside the values). 360,000 compounds, 0.56% hits. AID 651725; in the data active = activity change below about -65%; inconclusive = mostly about -30% to -63%; note: % is set by controls: 0 for no effect and ±100 for the full control effect
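Compounds are tested against tagged Six1 and Eya2 proteins bridged by glutathione donor and nickel acceptor beads; after a one-hour incubation at 37 °C without light, AlphaScreen emission is recorded.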
CtBP-E1A blk – CtBP/E1A binding inhibition. AlphaScreen GST-E1A/His-CtBP binding, 1536-well; hits give low values. AID 651724. activity change, % (concentration not given with the values). 340,000 compounds, 0.49% hits; in the data active = activity change below about -65%; inconclusive = mostly about -30% to -63%; note: % is set by controls: 0 for no effect and ±100 for the full control effect
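AlphaScreen with 125 nM GST-E1A and 125 nM His-CtBP (5X stocks) in Tris pH 8.0, 300 mM NaCl, BSA, Tween 20, TCEP. Compounds preincubated 2 h at 37 deg C, then glutathione donor/nickel acceptor beads added for 1 h at 37 deg C in dark.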
An asterisk follows results filed as active; i = inactive; ? = inconclusive; . = no result shown. Sampled rows, rich in hits. Any-hit rate of the full collection: about 2.8%. Unless noted, calls come from the whole dose curve; as a rule, active = well fitted curve in the direction sought with a large enough effect; inconclusive = small, poorly fitted or top-dose-only effect, or another doubt; inactive = no such curve, though single readings can be large; an effect the other way counts as inactive or inconclusive.

SMILES | S2 tox | ATXN2 expr inh | TGFb SMAD3 inh | HepG2 viability | Six1-Eya2 blk | CtBP-E1A blk
Cc1csc2c(N3CCN(C(=O)NC(C)(C)C)CC3)ncnc12 | i | 0.0% | ? | -20.7% | 6.4 | -8.2
OC(c1ccc(F)cc1)c1nc(-c2cncnc2)cs1 (configuration not stated) | i | -1.8% | -0.2% | 3.55µM* | 5.9 | 1.9
CC(=O)/C(=C/c1ccccc1)C(=O)Nc1ccccc1C | ? | . | 12.6µM* | -47.9% | 1.1 | .
Oc1ccc(C23CC4CC(CC(C4)C2)C3)cc1O | . | . | -21.0% | -2.8% | -13.6 | .
Cc1ccc(N2CCN(C(=O)c3ccccc3Br)CC2)c(C)c1 | i | -3.8% | 3.2% | -9.9% | 3.0 | 1.3
Cc1cc(N2CCC(C(=O)Nc3ccc(Cl)cc3)CC2)n2nc(C)c(-c3ccc(Cl)cc3)c2n1 | i | 15.0% | -5.1% | 3.0% | . | .
COc1cc(OC)cc(C2=Cc3ccc(OC)cc3C(CC(C)=O)N2c2ccc(C#CC3(O)CCCCC3)cc2)c1 (configuration not stated) | ? | -27.5% | . | . | 9.8 | 3.5
CCN(CC)c1ccc(N=Cc2c(C)[nH]c3ccccc23)cc1 | i | -0.9% | 11.2µM* | 2.82µM* | ? | ?
CCCCCCCn1c(=O)c(C(=O)OC)c(N)c2ccccc21 | ? | ? | 12.6µM* | -12.5% | -10.9 | -1.6
COc1ccc2cc(C(=O)N3CCN(Cc4ccc5c(c4)OCO5)CC3)[nH]c2c1 | i | -26.1% | ? | -4.8% | 16.4 | -97.3*
O=C1c2cccc3c([N+](=O)[O-])ccc(c23)C(=O)N1c1ccc(Cl)cn1 | . | ? | 28.0% | -0.6% | -12.9 | -4.2
COc1cc2ccccc2cc1C(=O)OCC(=O)Nc1ccc(Br)cc1 | . | . | -1.1% | -6.1% | . | .
CCc1nc2cc(C(=O)N3CCCN(C=O)CC3)cc(NC(=O)c3ccccc3OC)c2n1C | i | . | . | . | . | .
Clc1cccc(-c2nc3ccc(Cl)cn3c2Cc2ccsc2)c1 | i | 46.0% | 15.8µM* | -40.7% | 6.2 | 1.0
Cc1cc(/C=C\c2ccc3cc(N(C)C)ccc3[n+]2C)c(C)n1-c1ccccc1 | 3.98µM* | 1µM* | ? | -24.8% | -13.2 | -10.1
O=C(/C=C\c1ccccc1)NCC(=O)N/N=C/c1ccc(O)cc1O | i | 17.8µM* | -2.3% | -14.3% | -74.6* | -96.5*
COc1ccccc1-c1c(C)nn2c(N3CCCCCC3)cc(C)nc12 | ? | ? | 11.2µM* | -41.4% | 0.4 | 9.5
COc1ccc(-c2cc(C(F)(F)F)nc(S(=O)(=O)CCCC(=O)Nc3ccccc3C(F)(F)F)n2)cc1OC | . | . | 2.82µM* | -2.7% | . | .
O=S(=O)(N(Cc1ccccc1)[C@H](CO)Cc1ccccc1)N(Cc1ccccc1)[C@H](CO)Cc1ccccc1 | i | ? | -8.3% | -10.0% | -8.4 | -8.0
Cc1ccc(S(=O)(=O)NCCc2csc(-c3cccc(F)c3)n2)cc1 | ? | ? | ? | -43.3% | . | .
O=C(CSc1nnc2c3ccccc3c3ccccc3c2n1)Nc1ccccc1F | 14.1µM* | ? | 0.4% | 26.7% | ? | 3.0
NC(Cc1ccccc1)c1csc(NC(=O)Nc2ccccc2Oc2ccccc2)n1 (configuration not stated) | ? | ? | ? | -104.0% | -8.6 | -6.0
Cc1ccccc1-c1nc2scc(CCNS(=O)(=O)c3ccccc3)n2n1 | i | -12.3% | -29.2% | -67.0% | . | .
COC(=O)[C@@]1(Sc2ccc(C)cc2)CC(=O)N(C(=O)/C=C/c2ccccc2)[C@@H]1c1ccccc1 | ? | ? | . | . | 3.4 | 1.7
COC(=O)c1ccc(NC(=O)c2nc(S(=O)(=O)Cc3ccccc3F)ncc2Cl)cc1 | . | . | 6.31µM* | 12.6µM* | . | .
O=C(O)C1=CO[C@@H](O[C@@H]2O[C@H](CO)[C@H](O)[C@H](O)[C@H]2O)[C@@H]2C(CO)=CC[C@H]12 | . | 2.0% | . | . | . | .
